CYP2C9 activ = human CYP2C9 activators, primary screen, biochemical, luminescence; activation factor at 5 µM; Cytochrome P450 2C9 (Homo sapiens), P11712; 1.4% of 96,000 active; recombinant CYP2C9, luciferin-H conversion; stronger effect = higher value; factor 1 = untreated enzyme, 0 = blocked;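 active = activation factor of 2 or more for CYP2C9 at a 5 µM dose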;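 also: 0 = sulfaphenazole-blocked wells and 1 = vehicle-only wells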
CYP2C19 activ = human CYP2C19 activators, primary screen, biochemical, luminescence | 96,000 tested, under 10 active | AID 1025, 2008 | recombinant CYP2C19, luciferin-H EGE luminescence; stronger effect = higher value; 0 = fully inhibited enzyme, 1 = untreated enzyme | activation factor at 5 µM | Cytochrome P450 2C19 (Homo sapiens), P33261;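 active = activation factor of at least 2 at 5 µM in the primary screen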;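 also: 0 = wells with 2.5 mM tranylcypromine and 1 = vehicle-only wells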
Target sequence (P33261 whole entry, looked up): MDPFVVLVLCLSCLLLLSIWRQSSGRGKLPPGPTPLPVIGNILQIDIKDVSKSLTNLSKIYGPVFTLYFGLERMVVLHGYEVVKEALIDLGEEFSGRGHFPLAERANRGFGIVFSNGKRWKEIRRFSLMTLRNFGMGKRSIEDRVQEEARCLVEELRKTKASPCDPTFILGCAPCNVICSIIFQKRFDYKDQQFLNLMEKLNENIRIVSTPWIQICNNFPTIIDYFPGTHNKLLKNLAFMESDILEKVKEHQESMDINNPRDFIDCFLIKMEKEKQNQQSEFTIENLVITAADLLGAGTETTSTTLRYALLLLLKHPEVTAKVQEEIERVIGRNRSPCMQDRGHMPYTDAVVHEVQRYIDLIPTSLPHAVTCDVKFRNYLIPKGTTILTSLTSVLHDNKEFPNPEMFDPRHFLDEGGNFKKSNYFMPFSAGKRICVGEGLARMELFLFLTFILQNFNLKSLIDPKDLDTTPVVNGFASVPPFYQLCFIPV
MRP1 act = H69AR viability gain despite doxorubicin, primary screen, MRP-1 activator project, H69AR cells, CellTiter-Glo; 0.61% of 140,000 active; viability rescue; viability increase, % at 10 µM;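 active = viability gain under doxorubicin at or above a set limit, the compound median plus 3 SD, cut at about 4.7% in these data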;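 also: MRP-1 overexpressing cells given doxorubicin 25 µM after compound pretreatment; 18-22 h compound pretreatment then 72 h with doxorubicin before readout; 0% = doxorubicin-only wells and 100% = vehicle-treated cells without doxorubicin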
CYP2C9 inhib = blockers of cytochrome P450 2C9 activity – biochemical, luminescence, ADME assay, primary screen | P11712 | CYP2C9 Supersomes, luciferin-H conversion | inhibition, % at 5 µM | 20% of 96,000 active | AID 777, 2007;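 active = blocking of liver enzyme CYP2C9 beyond about 50% at 5 µM, limit read from the data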
CYP2C19 inhib = blockers of cytochrome P450 2C19 activity – biochemical, luminescence, ADME assay, primary screen. CYP2C19 Supersomes, luciferin-H EGE luminescence, 30 min. AID 778, 2007. 21% of 96,000 active. inhibition, % at 5 µM. P33261;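 active = CYP2C19 inhibition above a set limit at 5 µM in the primary screen, cut at about 50% in these data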;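 also: plate controls were negative control wells for no effect and 2.5 mM tranylcypromine positive control for full effect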
MRP resist rev = reversal of MRP1-mediated doxorubicin resistance, primary screen, H69AR cells, doxorubicin co-treatment | 0.04% of 85,000 active | differential viability (reversal), % at 10 µM | H69AR cells + 2 uM doxorubicin, CellTiter-Glo, 72 h;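 active = viability drop by adding the cancer drug above about 55%, with treated viability meeting a 40% cutoff, limit read from the data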;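 also: viability without doxorubicin minus viability with 2 µM doxorubicin for each compound; larger differential means the compound sensitizes cells more to doxorubicin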
The depositor's hits bear a star; nt = not tested or not shown. In the library only some 21% were active in any assay of this set; here they are far more common.

SMILES	CYP2C9 activ	CYP2C19 activ	MRP1 act	CYP2C9 inhib	CYP2C19 inhib	MRP resist rev
c1ccc(-c2nn3c(Cn4nnc5ccccc54)nnc3s2)nc1	0.6	0.2	-0.1	38.7	78.5*	13.2
Cc1nn(-c2ccccc2)c(N)c1C1(O)C(=O)N(C)c2ccccc21 (stereo unspecified)	nt	nt	-2.8	nt	nt	nt
CC(=O)Nc1ccc(NC(=S)NC(=O)c2oc3ccccc3c2C)cc1	nt	nt	0.6	nt	nt	nt
CCOc1ccccc1N1C(=O)CC(Sc2ncccc2C(=O)O)C1=O (stereo unspecified)	1.3	1.2	0.3	-30.1	-18.0	-59.3
CC(=O)N=C(N)Sc1nc2ccccc2[nH]1	nt	nt	-3.7	nt	nt	-0.9
Cc1ccccc1C1CC(c2ccc(F)cc2)Nc2nc(N)nn21 (stereo unspecified)	0.2	0.3	-0.1	84.5*	69.3*	4.3
CCSc1cnc(-c2ccccc2)n1CC	0.9	0.6	3.7	11.6	39.2	4.8
Cc1ccc(CN(c2ccc(C(=O)N3CCc4ccccc4C3)cc2)S(C)(=O)=O)cc1	0.2	0.5	-3.1	84.3*	49.2	-1.8
O=C(OCC(=O)N1CCC(Cc2ccccc2)CC1)c1ccc[nH]c1=O	0.9	1	-0.7	14.4	0.8	nt
Nc1scc2c(C(=O)N/N=C/c3ccc(Cl)cc3)nn(-c3ccccc3)c(=O)c12	0.5	0.9	0.3	54.0*	5.6	nt
COc1ccc(C2c3c(oc4c(C)cc(C)cc4c3=O)C(=O)N2Cc2cccnc2)cc1OC (stereo unspecified)	1.1	1.1	nt	-12.5	-15.0	5.0
O=C(N/N=C/c1ccc(COc2ccc(Br)cc2)o1)c1ccco1	nt	nt	2.2	nt	nt	nt
CCCCCOC(=O)CSc1nnc(-c2ccccc2)c(=O)[nH]1	0.4	0.8	-0.2	60.1*	24.3	nt
Cn1c(=O)cc(SCC(=O)Nc2ccc3c(c2)OCO3)c2ccccc21	1.7	0.9	-2.9	-67.9	9.5	-9.8
Cc1cccc(N2CCN(C(=O)CCCn3c(=S)[nH]c4cc5c(cc4c3=O)OCO5)CC2)c1C	0.4	0.7	0.4	58.9*	31.9	-4.7
Cc1onc(-c2ccccc2Cl)c1C(=O)Nc1nnc(-c2ccc(Cl)cc2Cl)s1	0.3	1	-1.2	65.6*	4.5	5.7
CC(C)CCNC(=O)C1CCCN1C(=O)NC1CCCCC1 (stereo unspecified)	nt	nt	2.8	nt	nt	3.9
COC(=O)c1sccc1NC(=O)CSc1ccccc1NS(=O)(=O)c1ccc(F)cc1	0.3	0.7	-0.9	74.2*	27.0	nt
Cc1occc1C(=O)Nc1ccc2c(c1)OCO2	1	0.5	2.0	3.6	54.1*	12.5
COc1ccc(CC(=O)NC(C)c2nnc(SCCOc3ccc(OC)cc3)n2C)cc1 (stereo unspecified)	0.7	1	1.2	29.0	4.7	7.7
CCOc1ccc(-c2nnn(CC(=O)N3CCCC3)n2)cc1OCC	nt	nt	0.8	nt	nt	1.2
CC(=Nc1ccc2c(c1)nc(CO)n2C)C1=C(O)CC(C)(C)CC1=O	0.7	0.9	0.1	25.5	14.6	-21.5
COc1ccc(S(=O)(=O)N2CCN(C(=O)c3cccs3)CC2)cc1	0.5	0.1	-5.5	49.9	93.6*	5.9
CC(=O)Nc1ccc(S(=O)(=O)Nc2ccc(S(=O)(=O)N3CCCCCC3)cc2)cc1	0.2	0.9	-1.9	81.5*	13.7	-10.7
CCOc1cccc(Nc2cc3n(c(=O)n2)CCc2cc(OC)c(OC)cc2-3)c1	0.7	0.6	0.0	25.3	37.4	nt
SMILES	CYP2C9 activ	CYP2C19 activ	MRP1 act	CYP2C9 inhib	CYP2C19 inhib	MRP resist rev
O=C(NCc1cccc(CNC(=O)c2ccco2)c1)c1ccco1	1.1	1	0.5	-6.5	4.3	8.7
O=[N+]([O-])c1cc(S(=O)(=O)N2CCCCCC2)ccc1F	nt	nt	-1.5	nt	nt	nt
COc1ccc(-c2nc(C#N)c(NCc3cccnc3)o2)cc1OC	0.5	0.7	-4.1	50.9*	31.9	4.5
Oc1ccc(-c2csc(NCc3ccco3)n2)cc1	0.6	0.7	-3.2	41.3	28.9	-22.4
Cc1cccc2nc(CSc3nncn3-c3ccccc3)cn12	1.2	1	-1.4	-19.5	4.1	13.9
O=C(Nc1ccc2c(c1)OCO2)c1ccc2c(c1)OCO2	nt	nt	-1.4	nt	nt	nt
CCN(CC)C(=O)NC(c1ccc(C)c(F)c1)C(Cl)(Cl)Cl (stereo unspecified)	nt	nt	-0.3	nt	nt	nt
Cc1ccc(S(=O)(=O)Cn2nnnc2C(C(C)C)N2CCSCC2)cc1 (stereo unspecified)	0.3	0.8	-2.8	68.6*	23.9	18.6
O=C(Nc1ccccc1)N1CCC(c2ccccc2)C1 (stereo unspecified)	0.9	0.3	-0.5	12.3	73.3*	5.6
Cc1ccc(S(=O)(=O)NCC(=O)N(CC(=O)NCc2ccco2)Cc2ccc3c(c2)OCO3)cc1	0.7	0.7	-0.8	28.4	30.6	27.6
COc1ccc(Oc2c(-c3ccc(O)cc3O)n[nH]c2C)cc1	0	0	-0.3	100.4*	100.4*	7.2
CCOCCCNC(=O)CC1Oc2ccc(C)cc2NC1=O (stereo unspecified)	1.3	0.9	-1.5	-28.3	13.3	11.3
Cc1c(CNC(=O)c2cnn3c2NC(c2ccc(Br)cc2)CC3C(F)(F)F)cnn1C (stereo unspecified)	0.3	0.5	2.1	66.8*	45.7	9.3
C=CCn1c(-c2cccs2)nc2nc3ccccc3nc21	0.8	0.9	-5.5	22.3	8.3	-28.9
Cc1ccc(C(=O)COC(=O)c2ccccc2N2C(=O)C3C4CCC(C4)C3C2=O)cc1C (stereo unspecified)	1	1.1	-3.0	-1.1	-11.9	nt
COc1cc(C(=O)Nc2nc3ccc(S(=O)(=O)N4CCOCC4)cc3s2)cc(OC)c1OC	0.2	0.5	-4.3	79.2*	53.6*	-11.3
CCCCCc1nc2c(C#N)c(-c3ccc(Cl)cc3)ccn2n1	0.4	0.9	-4.7	57.9*	12.0	nt
COc1ccc(-c2csc(NS(=O)(=O)c3ccc([N+](=O)[O-])cc3)n2)cc1	nt	nt	0.2	nt	nt	nt
Cc1ccc(S(=O)(=O)C2(C(=O)NCc3ccc4c(c3)OCO4)CC2)cc1	0.4	0.3	-2.0	63.5*	68.8*	5.5
Cc1sc2ncnc(OCC(=O)N3CCN(S(=O)(=O)c4ccc(Cl)cc4)CC3)c2c1C	0.2	0.3	-0.2	83.0*	74.7*	6.7
CC(CCc1ccccc1)NS(=O)(=O)c1ccccc1 (stereo unspecified)	0.3	0.5	-1.6	74.9*	54.8*	nt
CCOC(=O)c1ccc(Nc2cc(C)nc(C)c2C(=O)OCC)cc1	0.5	0.1	-0.2	52.3*	88.8*	18.8
O=C(O)CCC(=O)NCC1OCCc2ccccc21 (stereo unspecified)	1.2	1.2	-2.1	-23.6	-17.8	-14.6
COc1cc(-c2noc(-c3cccs3)n2)cc(OC)c1OC	nt	nt	-2.9	nt	nt	12.1
Cc1ccc(O)c(C(=O)c2cnc3c(c2)CN(CCC(C)C)C(=O)N3)c1	0.4	0.9	-4.6	64.5*	14.0	-15.1

Source: PubChem BioAssay
